Source: PubChem
PI4K2A inh = inhibitors of human PI4K2A; purified PI4K2A, ADP-Glo luminescence, 1 h; active compounds read low; Q9BTU6; 420,000 compounds, 0.13% hits; AID 1346378; activity change, negative = inhibition, % at 76.9 µM; in the data active = activity change below about -50%; inconclusive = mostly about -30% to -49%
Target sequence (Q9BTU6 whole entry, looked up): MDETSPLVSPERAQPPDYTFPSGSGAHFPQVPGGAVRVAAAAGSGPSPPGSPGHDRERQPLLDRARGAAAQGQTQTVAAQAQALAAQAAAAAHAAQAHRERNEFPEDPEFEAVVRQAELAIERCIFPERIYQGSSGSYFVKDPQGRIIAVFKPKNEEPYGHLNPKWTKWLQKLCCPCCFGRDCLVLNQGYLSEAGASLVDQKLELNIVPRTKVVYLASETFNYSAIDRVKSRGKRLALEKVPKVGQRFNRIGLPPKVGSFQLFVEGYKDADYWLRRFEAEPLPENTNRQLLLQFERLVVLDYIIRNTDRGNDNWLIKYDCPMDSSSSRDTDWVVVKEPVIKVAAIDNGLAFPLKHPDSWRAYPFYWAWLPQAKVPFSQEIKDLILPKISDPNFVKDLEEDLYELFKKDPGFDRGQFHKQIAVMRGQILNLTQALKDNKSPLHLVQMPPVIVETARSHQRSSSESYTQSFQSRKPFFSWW
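PI4K2A activity was measured by ADP-Glo luminescence: enzyme (4 ug/mL stock) and phosphatidylinositol (1.2 mM stock) in Tris pH 7.5/MgCl2/EGTA/Triton X-100 buffer were reacted with ATP (300 microM stock) for one hour at ambient temperature.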
Giardia killer = kills Giardia lamblia | 340,000 compounds, 0.15% hits | Giardia lamblia trophozoite viability | activity change, % at 7.66 µM, hits read low | AID 540267; in the data active = activity change below about -80%; inconclusive = between about -30% and that limit;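 also: parasites exposed to compound for two days anaerobically before the ATP read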
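Viability, read as ATP luminescence: trophozoites at 100 cells/well, compound added, 48 hrs anaerobic at 37 deg C, then 15-30 min room-temperature development before reading.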
A549 viability = A549 cytotoxicity, counter-screen for Nrf2 inhibitors; A549 ARE-Fluc cells, CellTiter-Fluor viability, 18-24 h; Potency, µM (titrated, usually from 46 µM), usual class: inhibitors; 390,000 compounds, 0.16% hits
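Cytotoxicity counterscreen: CellTiter-Fluor fluorescence was measured in A549 ARE_Fluc cells after 18-24 h of compound exposure in a concentration series. The subsequent BugLite luminescent read reports ARE-luciferase activity.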
KB-3-1 cytotox = kills parental KB-3-1 adenocarcinoma cells; KB-3-1 viability, CellTiter-Glo ATP luminescence, 72 h; Potency, µM (titrated, usually from 46.1 µM), most hits filed as cytotoxic; 400,000 compounds, 1.4% hits; also: nearly all actives have a fitted effect of over 60% in size
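Luminescent ATP read-out (CellTiter-Glo) measures survival of drug-naive KB-3-1 cells after 72 h compound exposure at 37 °C. Titration series was screened from lowest to highest concentration, with DMSO vehicle plates as background controls.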
KB-V1 MDR tox = kills drug-selected multidrug resistant KB-V1 cells | KB-V1 MDR cells viability, CellTiter-Glo, 72 h | Potency, µM (doses to about 46.1 µM), most hits filed as cytotoxic | 400,000 compounds, 3.4% hits; also: nearly all actives have a fitted effect of over 60% in size
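Compound-treated KB-V1 multidrug-resistant cells, 72 h, 37 degrees C; viability by CellTiter-Glo. Fitted qHTS curves give the values.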
Nrf2 inh = inhibitors of Nrf2 signaling | A549 ARE-Fluc reporter, luciferase luminescence, 18-24 h | 360,000 compounds, 2.1% hits | Potency, µM (doses to about 46 µM), usual class: inhibitors; also: nearly all actives have a fitted effect of over 60% in size
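In this cell-based qHTS, ARE-driven firefly luciferase in A549 cells reports Nrf2 activity; the luminescent signal after BugLite lysis is the measured value, with a prior CellTiter-Fluor read for cell health.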
A number is an active result; – = inactive; ? = inconclusive; · = not tested or not shown. Shown are actives, neighbours in structure and some others; about 5.7% of the full set was active somewhere. Unless noted, calls follow the shape of the dose curve; as a rule, active = well fitted curve in the direction sought with a large enough effect; inconclusive = small, poorly fitted or top-dose-only effect, or another doubt; inactive = no such curve, though single readings can be large; an effect the other way counts as inactive or inconclusive.

SMILES	PI4K2A inh	Giardia killer	A549 viability	KB-3-1 cytotox	KB-V1 MDR tox	Nrf2 inh
Clc1ccc(-n2cc(-c3ccc(Br)cc3)[n+]3c2CCCCC3)cc1	–	–	–	?	–	–
N#Cc1cccc(-c2ccccc2C(=O)NC2CCCCN(Cc3ccc(Cl)cc3)C2=O)c1 (centres undefined)	–	·	·	·	·	·
O=[N+]([O-])c1ccc(CSc2nnc(-c3cccc(Cl)c3)n2Cc2ccco2)cc1	–	·	·	·	·	·
O=C(Nc1ccc(N2CCOCC2)nc1)c1ccc(Cl)cc1	?	–	–	–	–	21µM
O=C(Nc1ccc2c(c1)OCO2)C(=O)c1c[nH]c2ccccc12	–	?	–	6.5µM	–	?
COC(=O)N/N=C/c1cccs1	–	–	–	?	?	–
Cc1c(N=C/C=C2\N(C)c3ccccc3C2(C)C)c(=O)n(-c2ccccc2)n1C	–	–	?	–	–	–
CSc1ccccc1NC(=O)CN1CCN(S(=O)(=O)c2ccccc2[N+](=O)[O-])CC1	–	–	–	–	3.7µM	–
O=S1(=O)N=C(Sc2cccc3cccnc23)c2ccccc21	·	·	?	9.2µM	?	?
COc1ccc(C2CC(=O)c3c([nH]c(C(=O)OCc4ccccc4)c3C)C2)cc1OC (centres undefined)	–	·	–	–	–	?
Cc1ccc(NS(=O)(=O)c2ccc(C(=O)N3CCCN(C)CC3)cc2)cc1	–	–	?	–	–	–
Cc1cc2ccc(C)c(C)c2nc1SCC(=O)c1cccs1	–	–	–	?	15µM	–
CN(C)c1nc(NCc2ccccc2)nc(SCC(=O)Nc2ccccc2)n1	–	–	–	–	?	23.1µM
CCCC1OC2C[C@@H]3[C@H]4CCC5=CC(=O)C=C[C@]5(C)[C@H]4C(O)C[C@]3(C)[C@]2(C(=O)CO)O1 (some centres undefined)	·	–	–	–	–	?
CCOC(=O)c1ccc(N2CCOCC2)c(NC(=O)c2c(-c3ccccc3)noc2C)c1	–	–	–	5.8µM	?	–
Cc1cc(Cl)ccc1OCC(=O)NCC(c1cccs1)N1CCOCC1 (centres undefined)	–	–	–	?	7.3µM	18µM
C[C@@H](/C=C/C(=O)OC(C)(C)C)Sc1ccc(C(C)(C)C)cc1	–	·	·	·	·	·
CCOc1ccc(-n2c(SC/C=C/c3ccccc3)nnc2-c2cccs2)cc1	–	·	·	·	·	·
CCOC(=O)c1cnc(SCc2ccc(C(C)(C)C)cc2)nc1N	–	–	?	23.1µM	?	?
COc1cc(/C=C2\SC(=Nc3ccccc3OC)NC2=O)ccc1O	–	–	–	18.4µM	?	–
CCNC(=S)N(Cc1cc2cccc(C)c2[nH]c1=O)C1CCCC1	–	–	–	?	18µM	–
